Reference: PubChem BioAssay (Tox21)
Records with an inconclusive call do not appear. The source made the active and inactive calls. Unless noted, the call rests on the fitted dose curve; in most records, active means well fitted curve in the direction sought with a large enough effect in the repeat runs; inconclusive means weak or mixed curves; inactive means no such curve, though single readings can be large; an effect the other way counts as inactive or inconclusive.

How the values were obtained:
[1] = target: Aryl hydrocarbon receptor (Homo sapiens) (UniProt P35869); assay: qHTS assay to identify small molecule that activate the aryl hydrocarbon receptor (AhR) signaling pathway (AID 743085);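 further: HG2L7.5c1 human HepG2 liver cells with stably integrated DRE-driven firefly reporter; series mostly up to about 70 µM; nearly all actives have a fitted effect of over 15% in size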
How it was run: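 Stably transfected human liver carcinoma cells (HG2L7.5c1; 20 DRE-firefly luciferase) were incubated 5 h, dosed, and kept 24 h at 37C. Agonism was scored from increased luciferase luminescence.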

[2] = qHTS assay to identify small molecule that activate the aryl hydrocarbon receptor (AhR) signaling pathway - cell viability counter screen (AID 743086);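 further: HepG2 liver cells carrying the AhR DRE luciferase reporter; series mostly up to about 70 µM; nearly all actives have a fitted effect of over 45% in size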
How it was run: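 HepG2-AhR-luc (HG2L7.5c1) cells, 4000/well, were preincubated 5 h at 37C, exposed to compound in qHTS format for 24 hr at 37C, then given CellTiter-Fluor for 30 min; viability was read as fluorescence in the reporter wells.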

[3] = target: Peroxisome proliferator-activated receptor gamma (Homo sapiens) (UniProt P37231); assay: qHTS assay to identify small molecule agonists of the peroxisome proliferator-activated receptor gamma (PPARg) signaling pathway (AID 743094; active means well fitted activation curve with a large enough effect in the signal ratio in the repeat runs, not every such curve was filed as active; the % refers to the signal ratio)
How it was run: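 Following 5 h plating at 37C, PPARg-bla HEK293H cells receive compound or DMSO for 17 h; fluorescence intensity is recorded after LiveBLAzer B/G loading for 1 h at room temperature.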

[4] = target: Peroxisome proliferator-activated receptor gamma (Homo sapiens) (UniProt P37231); assay: qHTS assay to identify small molecule antagonists of the peroxisome proliferator-activated receptor gamma (PPARg) signaling pathway (AID 743191; calls by dose curve; further: series mostly up to about 63 µM; nearly all actives have a fitted effect of over 30% in size)
How it was run: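 GeneBLAzer PPARg UAS-bla HEK293H cells carrying a UAS-driven beta-lactamase reporter were plated at 3000 cells/well, preincubated 5 h at 37C, then given compound for 17 h at 37C; LiveBLAzer B/G FRET substrate was read after 1 h at room temperature.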

[5] = qHTS assay to identify small molecule antagonists of the peroxisome proliferator-activated receptor gamma (PPARg) signaling pathway - cell viability counter screen (AID 743194); further: nearly all actives have a fitted effect of over 55% in size
How it was run: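 PPARg-UAS-bla HEK293H cells were plated, rested 5 h at 37 C, then treated with compounds plus rosiglitazone (50 nM final) for 17 h at 37 C; viability was then read by CellTiter-Glo luminescence after 30 min at room temperature.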

[6] = qHTS assay for small molecule agonists of the antioxidant response element (ARE) signaling pathway - cell viability counter screen (AID 743203; calls by dose curve; further: nearly all actives have a fitted effect of over 55% in size)
How it was run: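 Compounds in DMSO were pinned onto ARE-bla HepG2 cells plated 5 hrs earlier at 2,000 cells/well. Sixteen hours later at 37C/5% CO2, CellTiter-Glo was added and luminescence measured after 30 min at room temperature.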

[7] = qHTS assay for small molecule activators of the heat shock response signaling pathway - cell viability counter screen (AID 743209); further: nearly all actives have a fitted effect of over 50% in size
How it was run: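 Counter screen for cytotoxicity in HeLa HSE-bla reporter cells. Treatment was 5 h at 37 C; viability was detected by luminescent ATP assay (CellTiter-Glo) in the same wells as the beta-lactamase read.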

[8] = qHTS assay for small molecule activators of the heat shock response signaling pathway (AID 743210; active means well fitted activation curve with a large enough effect in the signal ratio in the repeat runs, with a control signal flat, not every such curve was filed as active; the % refers to the signal ratio; further: series mostly up to about 63 µM)
How it was run: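 HSE-bla HeLa cells (beta-lactamase reporter under heat shock response elements) were exposed to compounds for 5 h at 37 C, then loaded with LiveBLAzer B/G FRET substrate for 2.5 h at room temperature before fluorescence reading.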

[9] = qHTS assay to identify small molecule agonists of the peroxisome proliferator-activated receptor delta (PPARd) signaling pathway - cell viability counter screen (AID 743211); further: nearly all actives have a fitted effect of over 55% in size
How it was run: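 In the same wells used for beta-lactamase reporter measurement, cytotoxicity is scored by CellTiter-Glo. HEK293H PPARd-bla cells receive compound for 17 h at 37C following a 5 h settling period.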

[10] = qHTS assay to identify small molecule antagonists of the peroxisome proliferator-activated receptor delta (PPARd) signaling pathway - cell viability counter screen (AID 743213); further: nearly all actives have a fitted effect of over 50% in size
How it was run: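 HEK293H cells with the PPARd UAS-bla reporter, co-treated 17 h at 37 C with compounds and L165041 (300 nM final), were lysed with CellTiter-Glo. Luminescence indicated viable cell content.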

[11] = qHTS assay to identify small molecule agonists of the farnesoid-X-receptor (FXR) signaling pathway - cell viability counter screen (AID 743218); further: nearly all actives have a fitted effect of over 45% in size
How it was run: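 After 16 h at 37 C with test compounds, FXR-bla HEK 293T cells were given LiveBLAzer B/G substrate for 2 h at RT and then CellTiter-Glo; luminescence was taken after 30 min.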

[12] = qHTS assay to identify small molecule antagonists of the farnesoid-X-receptor (FXR) signaling pathway - cell viability counter screen (AID 743221; active means well fitted cell-killing curve with a large enough effect in the repeat runs, not every such curve was filed as active; further: nearly all actives have a fitted effect of over 50% in size)
How it was run: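 Here viability was scored by luminescence after CellTiter-Glo addition to wells already read for beta-lactamase. Prior treatment: compound plus CDCA (50 uM final), 16 h, 37 C, HEK 293T FXR-bla cells.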

[13] = qHTS assay to identify small molecule agonists of the vitamin D receptor (VDR) signaling pathway - cell viability counter screen (AID 743224); further: series mostly up to about 63 µM; nearly all actives have a fitted effect of over 50% in size
How it was run: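 Here cell health was gauged by luminescent ATP detection (CellTiter-Glo, 30 min RT) in VDR-bla cells that had been incubated with test compounds for 16 h at 37C and 5% CO2.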

[14] = target: Peroxisome proliferator-activated receptor delta (Homo sapiens) (UniProt Q03181); assay: qHTS assay to identify small molecule agonists of the peroxisome proliferator-activated receptor delta (PPARd) signaling pathway (AID 743212; calls by dose curve)
How it was run: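 GeneBLAzer PPARd UAS-bla HEK293H cells (beta-lactamase reporter under UAS control), plated and rested 5 h at 37 C, then exposed to compounds in DMSO at 37 C; LiveBLAzer B/G FRET substrate added, 2 h room temperature, fluorescence read.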

[15] = target: Peroxisome proliferator-activated receptor delta (Homo sapiens) (UniProt Q03181); assay: qHTS assay to identify small molecule antagonists of the peroxisome proliferator-activated receptor delta (PPARd) signaling pathway (AID 743215; active means well fitted inhibition curve with a large enough effect in the signal ratio in the repeat runs, not every such curve was filed as active; the % refers to the signal ratio;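 further: cells stimulated with agonist L165041 at 300 nM final during compound exposure; series mostly up to about 62 µM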)
How it was run: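 With L165041 present at 300 nM final, compounds were incubated 17 h at 37 C on PPARd UAS-bla HEK293H cells. A FRET-based beta-lactamase substrate was then applied for 2 h at room temperature and fluorescence intensity recorded.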

[16] = target: Bile acid receptor (Homo sapiens) (UniProt Q96RI1); assay: qHTS assay to identify small molecule antagonists of the farnesoid-X-receptor (FXR) signaling pathway (AID 743217; active means well fitted inhibition curve with a large enough effect in the signal ratio in the repeat runs, not every such curve was filed as active; the % refers to the signal ratio)
How it was run: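 In this cell-based antagonist screen, inhibition of CDCA-driven (50 uM final) UAS-beta-lactamase expression in HEK 293T cells was measured by FRET fluorescence following 16 h compound exposure at 37 °C.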

[17] = target: Vitamin D3 receptor (Homo sapiens) (UniProt P11473); assay: qHTS assay to identify small molecule agonists of the vitamin D receptor (VDR) signaling pathway (AID 743222; calls by dose curve)
How it was run: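 VDR-bla cells were seeded, left 4 h, treated with compounds in DMSO for 16 h, incubated 2 h at RT with B/G FRET substrate, and read for fluorescence.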

[18] = qHTS assay for small molecule agonists of the antioxidant response element (ARE) signaling pathway (AID 743202; active means well fitted activation curve with a large enough effect in the signal ratio in the repeat runs, not every such curve was filed as active; the % refers to the signal ratio)
How it was run: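 Read-out: LiveBLAzer B/G FRET substrate fluorescence after 2 h at room temperature, following 16 h compound treatment at 37 C of HepG2 cells carrying an ARE-driven beta-lactamase reporter.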

[19] = target: Bile acid receptor (Homo sapiens) (UniProt Q96RI1); assay: qHTS assay to identify small molecule agonists of the farnesoid-X-receptor (FXR) signaling pathway (AID 743220; active means well fitted activation curve with a large enough effect in the signal ratio in the repeat runs, not every such curve was filed as active; the % refers to the signal ratio)
How it was run: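 Beta-lactamase reporter under UAS control in GeneBLAzer FXR HEK 293T cells (5000/well) measured with LiveBLAzer FRET substrate after 2 h at room temperature. Compound exposure lasted 16 h at 37C.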

[20] = target: Vitamin D3 receptor (Homo sapiens) (UniProt P11473); assay: qHTS assay to identify small molecule antagonists of the vitamin D receptor (VDR) signaling pathway (AID 743223; active means well fitted inhibition curve with a large enough effect in the signal ratio in the repeat runs, not every such curve was filed as active; the % refers to the signal ratio)
How it was run: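 Inhibition of agonist-driven VDR signalling is scored in VDR-bla cells: 3 nM final 1alpha,25-dihydroxyvitamin D3 plus compound, 16 h at 37C, then beta-lactamase detection by FRET substrate fluorescence after 2 h.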

Measured: Potency

Chain of Aryl hydrocarbon receptor (Homo sapiens) (P35869 whole entry, looked up): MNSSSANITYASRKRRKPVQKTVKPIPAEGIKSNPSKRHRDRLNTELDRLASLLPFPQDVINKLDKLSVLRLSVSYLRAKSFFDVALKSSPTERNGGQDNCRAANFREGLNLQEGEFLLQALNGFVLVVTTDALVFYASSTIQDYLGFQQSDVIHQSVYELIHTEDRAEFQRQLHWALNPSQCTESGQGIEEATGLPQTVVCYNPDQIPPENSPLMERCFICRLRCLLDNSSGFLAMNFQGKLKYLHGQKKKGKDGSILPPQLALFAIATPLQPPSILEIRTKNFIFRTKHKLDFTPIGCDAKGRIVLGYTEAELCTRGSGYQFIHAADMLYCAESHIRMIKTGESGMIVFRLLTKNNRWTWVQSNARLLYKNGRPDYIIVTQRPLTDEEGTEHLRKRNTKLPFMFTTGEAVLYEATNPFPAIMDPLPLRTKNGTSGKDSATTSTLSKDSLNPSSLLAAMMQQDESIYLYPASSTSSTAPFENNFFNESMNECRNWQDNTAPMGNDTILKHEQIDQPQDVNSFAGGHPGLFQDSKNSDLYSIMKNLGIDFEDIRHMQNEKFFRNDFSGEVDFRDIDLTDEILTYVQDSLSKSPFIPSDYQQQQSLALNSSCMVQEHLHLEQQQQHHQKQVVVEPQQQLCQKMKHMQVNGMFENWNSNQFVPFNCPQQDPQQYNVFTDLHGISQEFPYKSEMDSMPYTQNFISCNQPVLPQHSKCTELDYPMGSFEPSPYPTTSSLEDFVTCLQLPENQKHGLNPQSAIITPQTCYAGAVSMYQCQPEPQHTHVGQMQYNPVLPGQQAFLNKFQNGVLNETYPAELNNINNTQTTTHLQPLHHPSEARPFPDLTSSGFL
Chain of Peroxisome proliferator-activated receptor gamma (Homo sapiens) (P37231 whole entry, looked up): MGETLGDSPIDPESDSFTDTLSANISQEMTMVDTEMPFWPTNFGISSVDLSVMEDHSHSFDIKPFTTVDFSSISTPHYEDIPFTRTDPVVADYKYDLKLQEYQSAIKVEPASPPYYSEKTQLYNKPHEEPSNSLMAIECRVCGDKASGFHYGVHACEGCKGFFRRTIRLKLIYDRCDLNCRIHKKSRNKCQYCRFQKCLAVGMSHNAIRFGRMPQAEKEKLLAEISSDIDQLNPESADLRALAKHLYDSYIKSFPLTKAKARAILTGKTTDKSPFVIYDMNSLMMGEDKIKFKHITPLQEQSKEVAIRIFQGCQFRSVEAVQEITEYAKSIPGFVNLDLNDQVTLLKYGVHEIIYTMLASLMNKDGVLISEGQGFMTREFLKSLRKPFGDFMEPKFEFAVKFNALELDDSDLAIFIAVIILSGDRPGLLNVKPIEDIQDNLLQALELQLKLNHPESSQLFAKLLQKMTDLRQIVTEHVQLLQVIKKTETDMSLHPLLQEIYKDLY
Chain of Vitamin D3 receptor (Homo sapiens) (P11473 whole entry, looked up): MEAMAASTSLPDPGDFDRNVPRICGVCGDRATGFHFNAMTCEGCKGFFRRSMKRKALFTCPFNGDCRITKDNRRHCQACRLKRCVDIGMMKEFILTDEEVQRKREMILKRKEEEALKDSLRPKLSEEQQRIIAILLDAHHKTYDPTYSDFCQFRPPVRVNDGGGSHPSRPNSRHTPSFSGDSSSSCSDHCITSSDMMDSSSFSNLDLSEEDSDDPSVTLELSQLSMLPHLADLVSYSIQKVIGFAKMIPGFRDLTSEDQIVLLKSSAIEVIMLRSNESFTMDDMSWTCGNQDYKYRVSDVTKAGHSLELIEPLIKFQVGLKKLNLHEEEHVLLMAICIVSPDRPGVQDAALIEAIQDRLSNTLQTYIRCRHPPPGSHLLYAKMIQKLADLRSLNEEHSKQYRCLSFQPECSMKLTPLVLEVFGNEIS
Chain of Peroxisome proliferator-activated receptor delta (Homo sapiens) (Q03181 whole entry, looked up): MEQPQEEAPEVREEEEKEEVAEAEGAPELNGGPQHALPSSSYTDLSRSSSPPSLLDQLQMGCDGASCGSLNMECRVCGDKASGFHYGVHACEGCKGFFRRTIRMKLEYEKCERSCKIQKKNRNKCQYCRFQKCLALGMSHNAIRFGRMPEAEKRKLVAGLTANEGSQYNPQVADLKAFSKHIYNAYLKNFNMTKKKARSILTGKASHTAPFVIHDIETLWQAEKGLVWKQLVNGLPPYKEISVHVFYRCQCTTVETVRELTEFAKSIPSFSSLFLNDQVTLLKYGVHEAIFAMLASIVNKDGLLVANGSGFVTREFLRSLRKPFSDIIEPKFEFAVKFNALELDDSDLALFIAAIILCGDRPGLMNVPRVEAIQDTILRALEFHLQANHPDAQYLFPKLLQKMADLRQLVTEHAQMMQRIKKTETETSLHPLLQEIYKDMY
Chain of Bile acid receptor (Homo sapiens) (Q96RI1 whole entry, looked up): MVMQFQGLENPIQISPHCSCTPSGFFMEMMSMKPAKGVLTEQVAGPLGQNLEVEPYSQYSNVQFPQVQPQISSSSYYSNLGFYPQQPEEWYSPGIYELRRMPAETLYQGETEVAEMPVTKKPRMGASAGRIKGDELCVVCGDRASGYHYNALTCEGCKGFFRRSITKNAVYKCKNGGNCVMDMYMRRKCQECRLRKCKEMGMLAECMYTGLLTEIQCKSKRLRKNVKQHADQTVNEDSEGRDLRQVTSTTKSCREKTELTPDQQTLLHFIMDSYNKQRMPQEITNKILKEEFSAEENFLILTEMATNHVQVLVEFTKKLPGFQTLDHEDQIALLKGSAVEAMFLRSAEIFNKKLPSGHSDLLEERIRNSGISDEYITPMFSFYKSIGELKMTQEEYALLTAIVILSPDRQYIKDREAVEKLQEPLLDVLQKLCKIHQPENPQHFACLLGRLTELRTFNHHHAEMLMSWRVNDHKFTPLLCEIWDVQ

CC(=O)CC/C=C(\C)CCC=C(C)C
inactive: [1] | [2] | [3] | [4] | [5] | [6] | [7] | [8] | [9] | [10] | [11] | [12] | [13]

O=C1c2cccc(O)c2C(=O)c2c(O)cccc21
inactive: [1] | [2] | [3] | [4] | [5] | [6] | [7] | [8] | [9] | [14] | [15] | [16] | [11] | [12] | [17] | [13]

Nc1ccc(Cl)cc1Cl
inactive: [1] | [2] | [3] | [4] | [5] | [18] | [6] | [7] | [8] | [9] | [14] | [10] | [15] | [16] | [19] | [12] | [13]

Cc1ccc(C)c(O)c1C
inactive: [1] | [2] | [3] | [4] | [5] | [6] | [7] | [8] | [9] | [14] | [10] | [15] | [11] | [12] | [17] | [13]

Cc1cccc(C(=O)O)c1
inactive: [1] | [2] | [3] | [4] | [5] | [6] | [7] | [8] | [9] | [14] | [10] | [15] | [11] | [12] | [17] | [13]

COc1ccc(OC)c(C(O)CNC(=O)CN)c1 (configuration not stated)
inactive: [1] | [2] | [3] | [4] | [5] | [6] | [7] | [8] | [9] | [14] | [10] | [15] | [16] | [11] | [19] | [12] | [20] | [13]

CCC(C)OC(=O)c1ccc(O)cc1 (configuration not stated)
inactive: [1] | [2] | [3] | [4] | [5] | [6] | [7] | [8] | [9] | [14] | [10] | [15] | [11] | [12] | [20] | [13]
